Screening data deposited in PubChem BioAssay by several laboratories.
CYP2C9 inh – inhibitors of human CYP2C9 | P11712 | CYP2C9 Supersomes, luciferin-H conversion, luminescence | inhibition, % at 5 µM | actives 20% (n = 96,000);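 active means blocking of liver enzyme CYP2C9 beyond about 50% at 5 µM, limit read from the data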
Target sequence (P11712 whole entry, looked up): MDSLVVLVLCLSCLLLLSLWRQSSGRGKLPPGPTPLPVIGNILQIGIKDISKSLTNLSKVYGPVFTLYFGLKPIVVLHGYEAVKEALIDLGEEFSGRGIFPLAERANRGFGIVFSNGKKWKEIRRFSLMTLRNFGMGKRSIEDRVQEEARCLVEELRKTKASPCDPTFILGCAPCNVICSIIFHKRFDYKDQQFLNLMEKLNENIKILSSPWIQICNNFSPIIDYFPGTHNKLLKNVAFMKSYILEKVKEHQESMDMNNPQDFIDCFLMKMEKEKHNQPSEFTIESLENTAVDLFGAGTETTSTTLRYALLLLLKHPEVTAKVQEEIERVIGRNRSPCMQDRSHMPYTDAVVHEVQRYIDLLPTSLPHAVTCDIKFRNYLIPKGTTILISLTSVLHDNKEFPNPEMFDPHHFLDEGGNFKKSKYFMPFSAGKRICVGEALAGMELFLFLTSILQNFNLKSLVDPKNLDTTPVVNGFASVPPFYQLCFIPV
CYP2C19 activ – activators of human cytochrome P450 2C19; P33261; recombinant CYP2C19, luciferin-H EGE luminescence; hits give high values; 0 = fully inhibited enzyme, 1 = untreated enzyme; activation factor at 5 µM; 96,000 tested, under 10 active;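 active means activation factor of at least 2 at 5 µM in the primary screen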;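 further: 0 = wells with 2.5 mM tranylcypromine and 1 = vehicle-only wells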
CYP2C9 activ – activators of human CYP2C9. P11712. recombinant CYP2C9, luciferin-H conversion, luminescence; hits give high values; factor 1 = untreated enzyme, 0 = blocked. activation factor at 5 µM. actives 1.4% (n = 96,000);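 active means activation factor of 2 or more for CYP2C9 at a 5 µM dose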;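 further: 0 = sulfaphenazole-blocked wells and 1 = vehicle-only wells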
PostGolgi ctrl – inhibits growth of the yeast control strain; efflux-deficient yeast background strain, growth absorbance A615, 16 h; inhibition, % at 10 µM; actives 5% (n = 98,000)
CYP2C19 inhib – blocks human cytochrome P450 2C19. P33261. CYP2C19 Supersomes, luciferin-H EGE luminescence, 30 min. inhibition, % at 5 µM. actives 21% (n = 96,000). AID 778;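 active means CYP2C19 inhibition above a set limit at 5 µM in the primary screen, cut at about 50% in these data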;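 further: plate controls were negative control wells for no effect and 2.5 mM tranylcypromine positive control for full effect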
PostGolgi yeast – growth inhibition of a yeast mutant, post-Golgi transport screen; post-Golgi transport phenotypic cell assay; inhibition, % at 10 µM; actives 0.9% (n = 98,000);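 further: yeast cells grown in 1536-well plates; yeast grown about 18 h at 30C before absorbance read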
* hit, by the source's call. In the library only some 32% were active in any assay of this set; here they are far more common. Unless noted, no stated cut-off is given here; in the data, active means inhibition above about 30%; inactive means the rest.

How did CCCCC(NC(C)=O)c1nc2ccccc2n1CCCC (stereo not given) do in these assays?
CYP2C9 inh: 6; CYP2C19 activ: 0.9; CYP2C9 activ: 0.9; PostGolgi ctrl: 14; CYP2C19 inhib: 11; PostGolgi yeast: -4

What do the screens show for `N#C/C(=C\c1cccs1)Sc1nc2ccccc2s1`?
CYP2C9 inh: 50; CYP2C19 activ: 0; CYP2C9 activ: 0.5; PostGolgi ctrl: 35*; CYP2C19 inhib: 96*; PostGolgi yeast: -6

Results for CN(C)CCNC(=O)Cn1nc(C(F)F)cc1C1CC1 ?
CYP2C9 inh: -1; CYP2C19 activ: 1; CYP2C9 activ: 1; PostGolgi ctrl: 32*; CYP2C19 inhib: -1; PostGolgi yeast: -3

What do the screens show for `O=C(Nc1cc(Cl)ccc1Oc1ccccc1)c1cnccn1`?
CYP2C9 inh: 5; CYP2C19 activ: 1; CYP2C9 activ: 1; PostGolgi ctrl: 8; CYP2C19 inhib: 4; PostGolgi yeast: 4

What do the screens show for `CCOc1ccc(NC(=O)CSc2n[nH]c(=O)n2-c2ccccc2)cc1`?
CYP2C9 inh: -36; CYP2C19 activ: 0.7; CYP2C9 activ: 1.4; PostGolgi ctrl: 6; CYP2C19 inhib: 25; PostGolgi yeast: -1

Results for O=C1CC(N2CCN(c3ccc(C(=O)c4ccc(F)cc4)cc3)CC2)C(=O)N1 (stereo not given) ?
CYP2C9 inh: 7; CYP2C19 activ: 1; CYP2C9 activ: 0.9; PostGolgi ctrl: 3; CYP2C19 inhib: 3; PostGolgi yeast: 10

Results for Cc1sc2nc(CN3CCOCC3)nc(NS(=O)(=O)c3ccc4c(c3)OCCO4)c2c1C ?
CYP2C9 inh: 80*; CYP2C19 activ: 0.7; CYP2C9 activ: 0.2; PostGolgi ctrl: 1; CYP2C19 inhib: 31; PostGolgi yeast: -5

How did Cc1ccccc1NS(=O)(=O)c1ccc(OCC(=O)NCc2ccco2)cc1 do in these assays?
CYP2C9 inh: 61*; CYP2C19 activ: 0.9; CYP2C9 activ: 0.4; PostGolgi ctrl: 13; CYP2C19 inhib: 12; PostGolgi yeast: -4

Results for COc1ccc(C(=O)C2CN(c3ccccc3)CC2c2ccc(Cl)cc2)cc1 (stereo not given) ?
CYP2C9 inh: 63*; CYP2C19 activ: 0.5; CYP2C9 activ: 0.4; PostGolgi ctrl: 3; CYP2C19 inhib: 47; PostGolgi yeast: -14

How did COCCOC(=O)c1c(C)oc2ccc(NS(=O)(=O)c3ccccc3)cc12 do in these assays?
CYP2C9 inh: 65*; CYP2C19 activ: 0.4; CYP2C9 activ: 0.3; PostGolgi ctrl: 14; CYP2C19 inhib: 63*; PostGolgi yeast: -6

Results for Cc1cccc2c(SCC(=O)NCC3CCCO3)nc(-c3ccc(F)cc3)nc12 (stereo not given) ?
CYP2C9 inh: 48; CYP2C19 activ: 0.5; CYP2C9 activ: 0.5; PostGolgi ctrl: 12; CYP2C19 inhib: 52*; PostGolgi yeast: 5

Results for COC(=O)c1ccn(C(=O)c2ccc(Cl)cc2)n1 ?
CYP2C9 inh: 10; CYP2C19 activ: 1.1; CYP2C9 activ: 0.9; PostGolgi ctrl: -2; CYP2C19 inhib: -6; PostGolgi yeast: 21

Results for NC(=O)C(F)(F)C12OC3C4C5CC(C6C5C3C61)C42 (stereo not given) ?
CYP2C9 inh: -10; CYP2C19 activ: 0.9; CYP2C9 activ: 1.1; PostGolgi ctrl: -4; CYP2C19 inhib: 6; PostGolgi yeast: -11

How did Cc1cc(OCc2nc(-c3cccs3)no2)cc(C)c1Cl do in these assays?
CYP2C9 inh: 48; CYP2C19 activ: 0.5; CYP2C9 activ: 0.5; PostGolgi ctrl: 4; CYP2C19 inhib: 50*; PostGolgi yeast: -1

Results for CSc1nc2nccc(-c3ccc(-c4ccccc4)cc3)n2n1 ?
CYP2C9 inh: 1; CYP2C19 activ: 1.1; CYP2C9 activ: 1; PostGolgi ctrl: 0; CYP2C19 inhib: -8; PostGolgi yeast: 6

How did CC(/C=C1\SC(=O)N(CC(=O)Nc2cccc(O)c2)C1=O)=C\c1ccccc1 do in these assays?
CYP2C9 inh: -19; CYP2C19 activ: 1; CYP2C9 activ: 1.2; PostGolgi ctrl: 31*; CYP2C19 inhib: 3; PostGolgi yeast: 0

How did CC1CCCN(c2nc3c(c(=O)[nH]c(=O)n3C)n2CCSc2nc3ccccc3o2)C1 (stereo not given) do in these assays?
CYP2C9 inh: 3; CYP2C19 activ: 1.1; CYP2C9 activ: 1; PostGolgi ctrl: 0; CYP2C19 inhib: -9; PostGolgi yeast: 2

Results for CC(C)N=C(NC#N)SCC(=O)NC(C)(C)C ?
CYP2C9 inh: 4; CYP2C19 activ: 0.9; CYP2C9 activ: 1; PostGolgi ctrl: 1; CYP2C19 inhib: 10; PostGolgi yeast: -1

How did CCOC(=O)C1=C(CSc2nccn2C)NC(=O)NC1c1ccc2c(c1)OCO2 (stereo not given) do in these assays?
CYP2C9 inh: 41; CYP2C19 activ: 0.1; CYP2C9 activ: 0.6; PostGolgi ctrl: 9; CYP2C19 inhib: 88*; PostGolgi yeast: 0

How did CCOC(=O)c1[nH]c(C)c(C(=O)OCC)c1C do in these assays?
CYP2C9 inh: 75*; CYP2C19 activ: 0.2; CYP2C9 activ: 0.2; PostGolgi ctrl: -5; CYP2C19 inhib: 84*; PostGolgi yeast: 19

How did CNC(=O)/C=C1\NC(C)(C)Cc2c1ccc1ccccc21 do in these assays?
CYP2C9 inh: 12; CYP2C19 activ: 0.3; CYP2C9 activ: 0.9; PostGolgi ctrl: -1; CYP2C19 inhib: 67*; PostGolgi yeast: -9

How did COc1cccc(-c2nnc(SCC(=O)OC(C)C)n2Cc2ccco2)c1 do in these assays?
CYP2C9 inh: 85*; CYP2C19 activ: 0.2; CYP2C9 activ: 0.1; PostGolgi ctrl: 21; CYP2C19 inhib: 80*; PostGolgi yeast: 0

How did CCOCCCNS(=O)(=O)c1ccc(NC(=O)N2c3ccccc3Sc3ccccc32)cc1 do in these assays?
CYP2C9 inh: 92*; CYP2C19 activ: 0.5; CYP2C9 activ: 0.1; PostGolgi ctrl: 10; CYP2C19 inhib: 46; PostGolgi yeast: -9

What do the screens show for `Cc1nc(SCC(=O)O)c2oc3ccccc3c2n1`?
CYP2C9 inh: -6; CYP2C19 activ: 1; CYP2C9 activ: 1.1; PostGolgi ctrl: -5; CYP2C19 inhib: 0; PostGolgi yeast: -19

Results for CCCCCOc1ccc(C(=O)NCC(=O)NCC(=O)OCC)cc1 ?
CYP2C9 inh: -26; CYP2C19 activ: 1.2; CYP2C9 activ: 1.3; PostGolgi ctrl: 10; CYP2C19 inhib: -20; PostGolgi yeast: -8

What do the screens show for `O=C(Cn1c(=O)n(CC2CCCO2)c(=O)c2ccccc21)c1ccc(Cl)c(Cl)c1` (stereo not given)?
CYP2C9 inh: 33; CYP2C19 activ: 0.9; CYP2C9 activ: 0.7; PostGolgi ctrl: -2; CYP2C19 inhib: 6; PostGolgi yeast: 6

How did COC(=O)C1CSC(C(=O)OC)N1C(=O)Nc1ccc(Cl)cc1 (stereo not given) do in these assays?
CYP2C9 inh: 12; CYP2C19 activ: 0.3; CYP2C9 activ: 0.9; PostGolgi ctrl: -1; CYP2C19 inhib: 69*; PostGolgi yeast: 1
